Data on 50 compounds can be found in ChEMBL document CHEMBL4513216, “Probing the Open Global Health Chemical Diversity Library for Multistage-Active Starting Points for Next-Generation Antimalarials” (ACS Infect Dis, 2020).

About 2,100 (3.2%) of roughly 65,000 compounds showed an effect of 50% or more. The median lay at about -52%. Only a selection was taken, and strong results are over-represented in it overall.

In this assay the test system is Plasmodium falciparum. In words: Screen against P. falciparum Asexual Blood Stage (ABS), at 5uM. Format: functional, Dd2. Particulars: tested at 5 uM.
On to `CCN(CC1CCOC1)S(=O)(=O)Cc1ccccc1Cl` (stereo not given), for which the INHIBITION is -53.1%. Under `O=S(=O)(c1ccc(-c2cnco2)cc1)N1CCC2(CCCNC2)C1` (stereo not given) stands 47%; under `Cn1ccnc1CN1CCCN(C(=O)COC2CCCCC2)CC1`, -46.8%. Turning to `CCC(NC(=O)CN(C)Cc1ccc(C)o1)c1ccc(C)cc1` (stereo not given), the INHIBITION was 50.9%. Under `O=C(Nc1cccc(N2CCCC2)c1)C1CCCN1c1nccs1` (stereo not given) stands -129%. Then `COCC(=O)N1CCC2(CC1)CN(c1ccsc1)C(=O)CO2`, with -11.6%; and `CCc1nnc2n1CCN(C(C(=O)NC1CC1)c1ccccc1)C2` (stereo not given), with -119%. Under `CCn1nc2c(cc1=O)CN(c1ncnc3ccsc13)CC2` stands 17.6%; under `Cc1cccc(C(=O)N2CC[C@]3(C[C@H](OCc4ccccn4)CO3)C2)c1`, -121%. In the case of `O=C(CCC1CCCN(C(=O)CCc2ccc(F)c(F)c2)C1)NC1CC1` (stereo not given), the INHIBITION is -157%. For `OCC1COCCN(Cc2cc(C3CCCCC3)no2)C1` (stereo not given), the INHIBITION is -122%. Take `CO[C@H]1CCN(C(=O)Cc2ccccn2)[C@H]1Cc1ccncc1`: the INHIBITION is -128%. Then `CCOCC1c2c(cnn2C)CCN1C(=O)c1ccncn1` (stereo not given), with -224%; and `Cc1nn(C)c2nc(N3CCNC(=O)C3Cc3ccccc3)sc12` (stereo not given), with -81.9%. Then `CC1CCCN(CCNC(=O)c2scnc2Cl)C1` (stereo not given), with -37.9%; and `Cc1ccc(C(CNCc2nccn2C)N2CCOCC2)s1` (stereo not given), with -28.6%; and `Cc1cc(C)c(CNC(=O)N(C)Cc2ccc3c(c2)OCO3)c(=O)[nH]1`, with -71.6%. Under `COc1ncccc1CN1C[C@H]2C[C@@H](C(=O)NCC3CC3)N(C)[C@H]2C1` stands 51.2%; under `CN(C)C(=O)CN1CCCC1c1cccc(Cc2ccccc2F)n1` (stereo not given), 68.8%. `CCc1nnsc1C(=O)NCc1nnc2n1CCC2`: the INHIBITION is -217%.

`CN(Cc1ccco1)C1CCC12CCN(C(=O)c1ccncc1)CC2` (stereo not given): the INHIBITION was 38.3%.

On to `CNC(=O)COc1ccccc1CNC1CCc2ncnn2C1` (stereo not given), for which the INHIBITION is recorded as -40.5%.

As to `Cc1ccc2ncccc2c1CN1CC[C@H](N(C)C)[C@H](CCC(=O)O)C1`, the INHIBITION is on record as -3.92%.

As to `CCC(NCc1ccccn1)c1ccccc1OCC(=O)NC` (stereo not given), the INHIBITION was -27.1%. Consider `O=S(=O)(c1ccccc1)N1CCC2(CCCN2Cc2ccccc2Cl)C1` (stereo not given), for which the INHIBITION is recorded as -129%. As to `Cc1ccc(C)c(OCc2nnc(SCC3CCCN(C)C3)o2)c1` (stereo not given), the INHIBITION stood at 60.3%. Take `Oc1cc(C2CCCCN2CC2CC2)nc(-c2ccncc2)n1` (stereo not given): the INHIBITION is on record as -48.7%. Take `Cc1n[nH]cc1CNCc1ccnc(OCC(F)(F)F)c1`: the INHIBITION is on record as -64.7%. Then `COc1ccc(C(=O)N2C[C@@H](c3ccccc3)[C@@H]3NCCCC[C@@H]32)cc1`, with -70.2%; and `Cc1nn(C)c2c(=O)n(C(C)C)c(NCCc3ccccc3)nc12`, with 13.9%. Then `Cc1c(CN2CCCC2(C)C(=O)N2CCOCC2)cnn1C` (stereo not given), with -23.9%; and `Cc1nn(CCO)c(C)c1CNC1CCC(C)(C)c2ccccc21` (stereo not given), with 69.2%; and `OCCN(CCO)Cc1ccc(Br)c2cccnc12`, with -26.05%.

As to `C/C=C(\C)CN1C[C@H](NC(=O)CCOC)[C@@H](c2ccc(C)o2)C1`, the INHIBITION is -33.1%. Under `Cc1ccsc1CN(CCN(C)C)C(=O)c1ccc(C#N)nc1` stands 46.5%.

Turning to `Cc1n[nH]cc1CNCc1cccc(OCC(F)(F)F)c1`, the INHIBITION is given as 57.9%.

Regarding `Cn1ncc2c1CCCC2NCc1cccc2c1OCCCO2` (stereo not given), the INHIBITION is recorded as -48.9%. Then `CC(=O)N1CCCC1c1cncc(Oc2ccc(F)cc2)n1` (stereo not given), with -118%; and `Cc1cccc(CNC2CCCc3c2cnn3Cc2ccccc2)c1` (stereo not given), with 65.9%. Under `CC(=O)Cn1c(C)cc(=O)c2cc(F)ccc21` stands -152%. Then `O=C(NCCc1ccc(F)cc1)C1CN(C(=O)Cn2cncn2)C1`, with -29.6%; and `COc1cc(CNCCn2cc(C)cn2)cc2c1OCCO2`, with 58.2%; and `Cc1cc(C)n(CC2CN(CC(=O)NCc3ccccn3)CCO2)n1` (stereo not given), with -102%. As to `Cc1noc(C)c1CNC(=O)N1CCC(OCC2CC2)CC1`, the INHIBITION was -65.8%. On to `NC(=O)C(c1ccc(F)cc1)N1CCN(CCO)CC1` (stereo not given), for which the INHIBITION is given as -133%.

Turning to `CN(C)CCCn1ccc(-c2cccc(-c3cncnc3)c2)n1`, the INHIBITION is 14.5%. As to `Cc1nc2ccccc2nc1CN1CCCC1c1c(C)nn(C)c1C` (stereo not given), the INHIBITION is given as 58.1%. Take `CCS(=O)(=O)N1CCc2c(COCc3ccncc3)cncc2C1`: the INHIBITION is -181%. Then `COc1ccc(CN2CCCC2c2cccc(F)c2)c(OC)c1OC` (stereo not given), with 60.2%; and `Cc1ccc(OCCN2CCCC(c3cc(C(N)=O)[nH]n3)C2)cc1` (stereo not given), with -109%.
